This is a sample that favours compounds with a hit; in the whole collection about 7.3% have one here.
Vaccinia mCherry = inhibitors of vaccinia virus infection (mCherry reporter signal); Vaccinia virus mCherry reporter infection, fluorescence; Potency, µM (series often up to 36.5 µM), usual class: inhibitors; actives 0.63% (n = 310,000); calls by dose curve; tested in A549 cells; further: nearly all actives have a fitted effect of over 35% in size
HCV inhibitor = blocks hepatitis C virus. Huh7.5.1 HCVcc-Cre infection, luciferase reporter, 44 h. Potency, µM (series often up to 41.8 µM), most hits filed as inhibitors. actives 3.4% (n = 340,000); active means well fitted inhibition curve with a large enough effect; inconclusive means small, poorly fitted or top-dose-only effect, or another doubt; inactive means no such curve, though single readings can be large or run the other way
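Antiviral activity was scored by luciferase reporter output from cells infected with HCVcc-Cre (~0.5 moi) in presence of compound, 44 h infection period, cells seeded 1,000/well 4 h prior.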
HCMV antiviral = inhibitors of human cytomegalovirus. HFF cells, HCMV-luciferase reporter, 72 h; hits give low values. activity change, negative = inhibition, % at 57.5 µM. actives 4.5% (n = 410,000); in the data active means activity change below about -60%; inconclusive means no clear call, values can overlap the other calls; inactive means above about -39%
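Two-dose cell screen: HFF monolayers treated with compounds and infected with luciferase-expressing HCMV at 1 PFU/cell, 72 h at 37C, then lysed for luciferase measurement.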
VACV Venus inh = inhibitors of vaccinia virus (Venus reporter); actives 0.46% (n = 330,000); Potency, µM (titrated, usually from 36.5 µM), most hits filed as inhibitors; Vaccinia virus Venus reporter expression, fluorescence; calls by dose curve; tested in A549 cells; further: nearly all actives have a fitted effect of over 30% in size
FMDV inh = foot and mouth disease virus antiviral activity; Potency, µM (highest dose often 57.9 µM), hits mostly inhibitors; FMDV antiviral cell-based qHTS; AID 1159524; actives 1.2% (n = 410,000); calls by dose curve; tested in HEK293T cells; further: read-out not given here; nearly all actives have a fitted effect of over 45% in size
Of the large screens only hits and unclear results are named; the others gave an inactive call.

CCOC(=O)c1ccc(NC(=O)c2ccc3c(c2)C(=O)N(CC2CCCO2)C3=O)cc1 (configuration not stated)	FMDV inh 28.2µM
CCSc1n[nH]c(=O)n1C	none (no result: Vaccinia mCherry, HCV inhibitor, VACV Venus inh, FMDV inh)
O=C(c1ccoc1)N1CCC2(CC1)Oc1ccc(Cl)cc1C(=O)C21CC(c2ccccc2)=NO1 (configuration not stated)	HCV inhibitor 11µM
O=C1[C@H](Cc2ccccc2)NC/C=C\C[C@@H](c2ccc(Cl)cc2)N1Cc1ccccc1	none (no result: HCV inhibitor, HCMV antiviral, FMDV inh)
COc1ccc(CCn2c(=N)c(C(=O)NCCN3CCOCC3)cc3c(=O)n4cccc(C)c4nc32)cc1OC	HCV inhibitor inconclusive, HCMV antiviral -95 (no result: Vaccinia mCherry, VACV Venus inh)
COc1ccc(-c2noc(N3CCC(C(=O)N4CCN(c5ccccn5)CC4)CC3)n2)cc1	HCV inhibitor 4.5µM, HCMV antiviral -83, FMDV inh 13µM (no result: Vaccinia mCherry, VACV Venus inh)
CN(Cc1ccco1)Cc1ccc(O)c2ncccc12	none (no result: Vaccinia mCherry, HCV inhibitor, HCMV antiviral, VACV Venus inh)
c1ccc(CN2CCN(c3nc(-c4ccccn4)nc4ccccc34)CC2)cc1	HCMV antiviral -98.7
CC(=O)c1ccc(NC(=O)C(C)OC(=O)c2cccc(-n3cnnn3)c2)cc1 (configuration not stated)	FMDV inh inconclusive
Cc1ccc(C)n1C1C(=O)N(Cc2ccc(C(F)(F)F)cc2)c2c(F)cccc21 (configuration not stated)	none (no result: Vaccinia mCherry, HCV inhibitor, VACV Venus inh, FMDV inh)
CCc1ccccc1NC(=S)N(CCN(C)C)C(C)c1cccnc1 (configuration not stated)	none
CCCCc1c(-c2ccc(OC)c(OC)c2)ncn1CCc1ccccc1OC	Vaccinia mCherry inconclusive, HCMV antiviral -94, FMDV inh inconclusive (no result: HCV inhibitor)
COc1ccc(C(=O)NCc2ccc(C)cc2)cc1S(=O)(=O)N1CCCc2ccccc21	Vaccinia mCherry inconclusive, HCV inhibitor inconclusive, HCMV antiviral -72
Clc1ccc2c(N/N=C/c3ccccc3Br)ccnc2c1	HCV inhibitor inconclusive, HCMV antiviral -64.1
O=C(C[n+]1ccccc1Br)c1ccc(I)cc1	none (no result: HCV inhibitor, HCMV antiviral, FMDV inh)
COc1cc(C2C(C#N)=C(N)Oc3c2ccc2ccccc32)ccc1OCC(=O)Nc1ccc(C)cc1 (configuration not stated)	Vaccinia mCherry inconclusive, HCV inhibitor 2µM, FMDV inh inconclusive
Cc1sc2ncn(CC(=O)N(C)c3cccc(C(F)(F)F)c3)c(=O)c2c1S(=O)(=O)N1CCN(c2ncccn2)CC1	none (no result: HCV inhibitor)
O=C(NCc1ccc2c(c1)CCN2C(=O)c1ccccc1)c1ccc(Br)o1	none (no result: HCV inhibitor)
COC(=O)C1CCN(Cc2ccc3c(c2)CN(C(=O)c2cc(C)oc2C)CCO3)CC1	none (no result: HCV inhibitor, HCMV antiviral)
COc1ccccc1-c1cc(C(F)(F)F)nc(S(=O)(=O)CCCC(=O)Nc2ccccc2F)n1	HCMV antiviral -102.5, FMDV inh inconclusive (no result: HCV inhibitor)
COc1ccc(-c2cc(C(=O)NCC3CCCO3)c3ccccc3n2)c(OC)c1 (configuration not stated)	none
Cc1ccc(-n2c(-c3ccccc3)c[n+]3c2CCC3)cc1	HCMV antiviral -94.7, FMDV inh inconclusive
COc1ccc(C(=O)NCC2CCCO2)cc1S(=O)(=O)N1CCCc2ccccc21 (configuration not stated)	none
COc1ccc(-c2nn(-c3ccccc3)cc2C(=O)n2nnc3ccccc32)cc1	FMDV inh 20µM
CCCCCc1ccc(OCCCC[n+]2ccccc2)c(CCCCC)c1	Vaccinia mCherry inconclusive, VACV Venus inh inconclusive, FMDV inh inconclusive (no result: HCMV antiviral)
Cc1ccc(N(C)C(CNS(=O)(=O)c2ccccc2)c2ccccc2)cc1 (configuration not stated)	none (no result: HCV inhibitor)
O=C(NCc1ccccc1)C(c1ccc(Cl)cc1)N(C(=O)c1csnn1)C1CC1 (configuration not stated)	HCMV antiviral -63.0
Cc1cccc(OCC(O)Cn2c(NCCCOC(C)C)nc3c2c(=O)[nH]c(=O)n3C)c1 (configuration not stated)	none (no result: Vaccinia mCherry)
COc1ccc(C(=O)Nc2cc(C(C)C)c(O)c(S(=O)(=O)c3ccc(Cl)cc3)c2C)cc1	none (no result: HCV inhibitor)
CCOc1ccccc1N(C)C(=O)c1c2c(nc3ccccc13)C(=O)N(C1CCCCC1)C2	FMDV inh inconclusive (no result: HCV inhibitor)
CCc1nnc(SC(CC)C(=O)Nc2cccc(OC)c2)c2cc3oc(C)cc3n12 (configuration not stated)	none (no result: HCV inhibitor)
Cc1ccc(CNC(=O)CCS(=O)(=O)c2ccc3c(c2)NC(=O)C(C)S3)cc1 (configuration not stated)	FMDV inh inconclusive (no result: Vaccinia mCherry, VACV Venus inh)
c1ccc(-c2nc(N3CCOCC3)c3ccccc3n2)nc1	Vaccinia mCherry inconclusive, HCV inhibitor inconclusive, HCMV antiviral inconclusive, VACV Venus inh inconclusive
COc1ccc(NC(=O)Cc2ccc(Cl)cc2)cc1NC(=O)c1ccco1	HCV inhibitor 10µM, HCMV antiviral -86 (no result: Vaccinia mCherry, VACV Venus inh)
CC(=O)N1CCc2ccc(S(=O)(=O)N3CCc4ccccc43)cc21	HCV inhibitor 22µM, HCMV antiviral inconclusive (no result: Vaccinia mCherry, VACV Venus inh)
O=S(=O)(c1cccc(-c2csc(-c3cccnc3)n2)c1)N1CCCCC1	HCV inhibitor inconclusive, HCMV antiviral -69 (no result: Vaccinia mCherry, VACV Venus inh)
Cc1cc2ncn(S(=O)(=O)c3ccc(S(N)(=O)=O)cc3)c2cc1C	none (no result: Vaccinia mCherry, VACV Venus inh)
COc1ccc(NC(=O)c2ccco2)cc1NC(=O)C(C)Oc1ccc(Cl)cc1Cl (configuration not stated)	HCMV antiviral -80, FMDV inh inconclusive (no result: HCV inhibitor)
Cc1ccc(-c2noc(C3CC(=O)N(c4ccc5c(c4)OCCO5)C3)n2)cc1 (configuration not stated)	none (no result: HCV inhibitor)
CCCCN(CC)CCCNC(=O)Cn1nc(CC)n2c(cc3sccc32)c1=O	none (no result: HCV inhibitor)
O=[S+]([O-])([O-])c1ccc2c(c1)cc([S+](=O)([O-])[O-])c1nn(-c3ccc(/C=C/c4ccc(-n5nc6c([S+](=O)([O-])[O-])cc7cc([S+](=O)([O-])[O-])ccc7c6n5)cc4[S+](=O)([O-])[O-])c([S+](=O)([O-])[O-])c3)nc12	none (no result: HCV inhibitor, HCMV antiviral, FMDV inh)
O=C1NC(=Nc2ccccc2)S/C1=C/c1cccnc1	HCMV antiviral inconclusive
Cc1cc(C)nc(SCC(=O)Nc2ccc(S(=O)(=O)NC(C)(C)C)cc2)n1	HCV inhibitor 11.2µM, HCMV antiviral inconclusive (no result: Vaccinia mCherry, VACV Venus inh)
N#Cc1nc(N)nc(N2CCCCC2)n1	none (no result: HCV inhibitor, HCMV antiviral, FMDV inh)
Cc1ccc(C)c(OCc2ccc(C(=O)Nc3ccc([N+](=O)[O-])cn3)o2)c1	HCV inhibitor 2.5µM, FMDV inh inconclusive (no result: Vaccinia mCherry, VACV Venus inh)
COc1ccc2sc(N(CCCN(C)C)C(=O)c3ccc(S(=O)(=O)N4CCCC4)cc3)nc2c1	HCV inhibitor inconclusive
C=C1C(=O)OC2CC1C(O)CC(C)=CCCC(C)=CC(O)CC2C (configuration not stated)	Vaccinia mCherry inconclusive, HCV inhibitor 7.08µM, VACV Venus inh 11.2µM, FMDV inh 7.94µM
NC(Cc1ccc(C(F)(F)F)cc1)c1csc(Nc2nncc3ccccc23)n1 (configuration not stated)	Vaccinia mCherry inconclusive, HCMV antiviral -103.8, VACV Venus inh inconclusive (no result: HCV inhibitor)
CC1(C)N=C(SCC(=O)Nc2ccc(Cl)cc2Cl)C(c2ccccc2)=N1	HCV inhibitor inconclusive, FMDV inh inconclusive (no result: Vaccinia mCherry, VACV Venus inh)
Cc1cc(C(=O)CCl)c(C)n1-c1c(C)n(C)n(-c2ccccc2)c1=O	Vaccinia mCherry inconclusive, HCV inhibitor 8.9µM, VACV Venus inh inconclusive, FMDV inh 28µM
CN(Cc1ccco1)C(=O)c1cccc(S(=O)(=O)N2CCN(Cc3ccccc3)CC2)c1	none (no result: HCV inhibitor)
COc1ccc(-c2nc3ccc([N+](=O)[O-])cc3o2)cc1	HCMV antiviral -92
COc1ccccc1CNC(=O)C(CC(C)C)N1Cc2ccccc2C1=O (configuration not stated)	none (no result: HCV inhibitor)
